Source: PMC6602471

What follows are sequences tested against RUNX1 (Homo sapiens, UniProt Q01196 1-453) (assay: custom PBM; custom protein-binding microarray; buffer, salt, pH and temperature not stated; high values mean tight binding). Settings: dsDNA, one strand shown.
RUNX1, sequence (Q01196 whole entry): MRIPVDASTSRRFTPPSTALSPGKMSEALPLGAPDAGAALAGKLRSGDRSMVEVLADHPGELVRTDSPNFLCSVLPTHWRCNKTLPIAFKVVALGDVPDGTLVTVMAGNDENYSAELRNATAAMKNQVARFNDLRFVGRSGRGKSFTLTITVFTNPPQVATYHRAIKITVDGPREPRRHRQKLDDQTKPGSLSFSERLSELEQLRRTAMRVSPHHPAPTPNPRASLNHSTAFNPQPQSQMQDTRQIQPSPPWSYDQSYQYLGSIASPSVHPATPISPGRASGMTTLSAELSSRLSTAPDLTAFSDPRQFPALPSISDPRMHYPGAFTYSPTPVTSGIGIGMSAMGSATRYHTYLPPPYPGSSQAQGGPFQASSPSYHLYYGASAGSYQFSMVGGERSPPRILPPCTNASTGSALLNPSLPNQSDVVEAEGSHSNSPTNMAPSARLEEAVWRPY

Row | Sequence | binding signal
1 | GCATACGGCTGACGTCAACCACATACGCACACATACACATACACACATACACATACGCAC | 11 log fluorescence intensity
2 | CGCGCACTCTGTGGTAGCGCACATACGCACACATACACATACACACATACACATACGCAC | 11 log fluorescence intensity
3 | GCGCACATATCCCGTAAATCATACACGCACACATACACATACACACATACACATACGCAC | 10.9 log fluorescence intensity
4 | GCGCACATTTCCCGTACATCATACACGCACACATACACATACACACATACACATACGCAC | 11 log fluorescence intensity
5 | GCGCACATTTCCCGTAACTCATACACGCACACATACACATACACACATACACATACGCAC | 11 log fluorescence intensity
6 | CGCGCGCTCTGTGGTTGCGCACATACGCACACATACACATACACACATACACATACGCAC | 11.2 log fluorescence intensity
7 | GCATACGACTGACGTCAGCCACATACGCACACATACACATACACACATACACATACGCAC | 11 log fluorescence intensity
8 | CGCGCACGCTGTGGTTGCGCACATACGCACACATACACATACACACATACACATACGCAC | 11.2 log fluorescence intensity
9 | CGCGCACTCGGTGGTTGCGCACATACGCACACATACACATACACACATACACATACGCAC | 11 log fluorescence intensity
10 | GCGCATATTTCCCGTAAATCATACACGCACACATACACATACACACATACACATACGCAC | 10.9 log fluorescence intensity
11 | GCATACGGCTGTCGTCAGCCACATACGCACACATACACATACACACATACACATACGCAC | 10.9 log fluorescence intensity
12 | GCATACGGCTGACGTCATCCACATACGCACACATACACATACACACATACACATACGCAC | 10.9 log fluorescence intensity
13 | CGCGCACTCTGTGGTTGCCCACATACGCACACATACACATACACACATACACATACGCAC | 11.3 log fluorescence intensity
14 | GCATACGGCGGACGTCAGCCACATACGCACACATACACATACACACATACACATACGCAC | 11 log fluorescence intensity
15 | CGCGCACTCTGTGGTTGGGCACATACGCACACATACACATACACACATACACATACGCAC | 11.6 log fluorescence intensity
16 | GCATACGGCTAACGTCAGCCACATACGCACACATACACATACACACATACACATACGCAC | 11 log fluorescence intensity

Row | Sequence | binding signal
17 | CGCGCACTCTGTGTTTGCGCACATACGCACACATACACATACACACATACACATACGCAC | 11 log fluorescence intensity
18 | GCATACGGCTGCCGTCAGCCACATACGCACACATACACATACACACATACACATACGCAC | 11 log fluorescence intensity
19 | GCGCACATTTCACGTAAATCATACACGCACACATACACATACACACATACACATACGCAC | 10.9 log fluorescence intensity
20 | GCGCACATTTCCCGCAAATCATACACGCACACATACACATACACACATACACATACGCAC | 11.1 log fluorescence intensity
21 | CGCGCACTCTGTGGTTCCGCACATACGCACACATACACATACACACATACACATACGCAC | 11.4 log fluorescence intensity
22 | CGCGCACTCTGTGCTTGCGCACATACGCACACATACACATACACACATACACATACGCAC | 10.9 log fluorescence intensity
23 | CGCGCACTCTGTGGGTGCGCACATACGCACACATACACATACACACATACACATACGCAC | 10.9 log fluorescence intensity
24 | CGCGCACTCTGTGGTTGTGCACATACGCACACATACACATACACACATACACATACGCAC | 11.3 log fluorescence intensity
25 | GCATACGGCTGACGTCAGCTACATACGCACACATACACATACACACATACACATACGCAC | 10.9 log fluorescence intensity
26 | CGCGCACTCTGTGGTTACGCACATACGCACACATACACATACACACATACACATACGCAC | 11.7 log fluorescence intensity
27 | CGCGCACTTTGTGGTTGCGCACATACGCACACATACACATACACACATACACATACGCAC | 11.6 log fluorescence intensity
28 | GCGCACATTTTCCGTAAATCATACACGCACACATACACATACACACATACACATACGCAC | 11.1 log fluorescence intensity
29 | CGCGCACTCTGTGGTTGAGCACATACGCACACATACACATACACACATACACATACGCAC | 11.5 log fluorescence intensity
30 | CGCGCACTCTGTGGCTGCGCACATACGCACACATACACATACACACATACACATACGCAC | 10.9 log fluorescence intensity
31 | GCATACGGCTGACCTCAGCCACATACGCACACATACACATACACACATACACATACGCAC | 11 log fluorescence intensity
32 | CGCGCACTCTGTGGTTTCGCACATACGCACACATACACATACACACATACACATACGCAC | 12.3 log fluorescence intensity
